Sampled rows, rich in hits. Any-hit rate of the full collection: about 2.9%.
RAM inhibit – blocks the yeast RAM network. S. cerevisiae dse1pr::URA3 reporter, 5-FOA growth OD615, 2 d; analog-sensitive cbk1-as2 kinase mutant strain. inhibition, % at 50 µM. hit rate 1.8% among 190,000;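 active = inhibition above a set limit, 3 SD over mean compound inhibition, cut at about 8.4% in these data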;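 note: 0% = DMSO-only wells with no growth and 100% = 10 µM 1-NA-PP1 full growth; inhibition rescues growth on 5-FOA so higher OD means more RAM inhibition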
PGE2 EP2 inh – inhibitors of human EP2 prostaglandin E2 receptor. C6 glioma cells expressing human EP2, cAMP TR-FRET; cells stimulated with saturating PGE2. inhibition, % at 25 µM. hit rate 0.52% among 260,000. AID 1422;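 active = percent inhibition above 40 after rounding to a whole number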;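 note: rat C6 glioma host cells with rolipram phosphodiesterase inhibitor present; the protocol text gives 20 µM as final concentration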
EP2 mod – modulators of human EP2 prostaglandin E2 receptor; hit rate 0.83% among 260,000; induction, % at 25 µM; AID 940; EP2-expressing cells, cAMP HTRF FRET, PGE2 co-stimulation; P43116;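 active = compounds whose cAMP rise, as percent of the full-agonist control response, exceeds 60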;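 note: rat C6 glioma line stably carrying human EP2 under a CMV promoter; the protocol text gives 20 µM as final concentration; 100% = response of wells given 1 µM PGE2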
PG9 binder – binds the HIV-1 gp120 antibody PG9. hit rate 0.43% among 360,000. TR-FRET gp120-PG9 antibody binding. inhibition, % at 6.7 µM. AID 624416; in the data active = inhibition above about 8.5%
Rev-erbA mod – modulators of human Rev-erb alpha DNA binding | P20393 | Rev-erbα–FITC-DNA binding, fluorescence polarization, 90 min | activity, % at 10 µM | hit rate 0.79% among 370,000 | AID 1259318;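 active = activity above about 14%, limit read from the data; passing the limit was not always enough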;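 note: 0% = DMSO wells with 35 nM protein and 100% = DMSO wells with 750 nM protein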
Target sequence (P20393 whole entry, looked up): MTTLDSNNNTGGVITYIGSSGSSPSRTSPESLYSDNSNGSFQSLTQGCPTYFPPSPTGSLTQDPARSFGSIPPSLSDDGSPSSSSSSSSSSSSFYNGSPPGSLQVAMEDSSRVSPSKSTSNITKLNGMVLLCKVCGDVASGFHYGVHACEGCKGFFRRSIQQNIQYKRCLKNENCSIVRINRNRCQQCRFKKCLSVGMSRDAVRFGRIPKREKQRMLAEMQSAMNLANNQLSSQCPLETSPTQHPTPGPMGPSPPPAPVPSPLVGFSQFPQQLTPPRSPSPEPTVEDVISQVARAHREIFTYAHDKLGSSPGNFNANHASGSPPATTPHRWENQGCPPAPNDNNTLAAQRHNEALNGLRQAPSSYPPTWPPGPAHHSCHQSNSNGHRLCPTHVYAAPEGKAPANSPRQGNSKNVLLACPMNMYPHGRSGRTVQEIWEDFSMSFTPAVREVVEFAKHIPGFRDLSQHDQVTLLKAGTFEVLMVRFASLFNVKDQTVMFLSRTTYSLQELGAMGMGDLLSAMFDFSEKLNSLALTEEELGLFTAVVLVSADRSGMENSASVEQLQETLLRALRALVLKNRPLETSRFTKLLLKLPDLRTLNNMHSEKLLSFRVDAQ
SKN-1 block – blocks SKN-1 activity in C. elegans | C. elegans VP596 Pgst-4::GFP/RFP ratio, acrylamide-induced, 24 h | inhibition, % at 21.8 µM | hit rate 0.49% among 360,000 | AID 624304;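 active = interference check ratio from 0.5 to 1.5 plus GFP to RFP signal ratio inhibition reaching or exceeding a fixed threshold, cut at about 30% in these data, passing the limit was not always enough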
NR1D1 mod conf – confirmation of modulators of human Rev-erb alpha DNA binding; shares compounds with Rev-erbA mod; Rev-erb alpha FITC-DNA binding, fluorescence polarization, 90 min; activation, % at 25 µM; hit rate 61% among 3,000;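 active = activation at or above a set limit, or at least 3 SD above the negative control mean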;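 note: 0% = 35 nM protein with DMSO and 100% = 750 nM protein high control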
RORg DNA counter – affects RORgamma DNA binding in a Rev-erb alpha counter-screen | shares compounds with Rev-erbA mod | purified RORgamma protein-FITC-DNA binding, fluorescence polarization | IC50, µM | hit rate 8% among 910 | AID 1259320;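 active = Compounds whose fitted half-maximal concentration for disrupting protein-DNA binding is below 10 micromolar; the record names Rev-erb in its text, so the target is in doubt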
The depositor's hits bear a star.

How did COc1cccc(C(=O)NC2CC3CCCC(C2)N3Cc2cccs2)c1 (stereo not drawn) do in these assays?
PGE2 EP2 inh: 24.6; EP2 mod: -110.1

Results for O=C(CSc1nc(Cc2ccccc2)nc2ccccc12)Nc1ccc2c(c1)OCCO2 ?
RAM inhibit: 6.9; PGE2 EP2 inh: 7.1; EP2 mod: -11.2; PG9 binder: 7.8; Rev-erbA mod: 33.5*; SKN-1 block: 1.7; NR1D1 mod conf: 27.0*

What do the screens show for `O=C(CN1CCC(c2ccncc2)CC1)N1CCCCC1`?
PGE2 EP2 inh: 5.7; EP2 mod: 4.4

What do the screens show for `O=C(c1ccc2c(c1)OCO2)N1CCC(c2ccc(F)cc2)CC1`?
PGE2 EP2 inh: 4.1; EP2 mod: -54.7

What do the screens show for `O=C(Nc1ccc(F)cc1)c1sc2cc(C(F)(F)F)cnc2c1-c1cccs1`?
RAM inhibit: 2.7; PGE2 EP2 inh: 6.5; EP2 mod: 34.4; PG9 binder: -13.1; Rev-erbA mod: 49.3*; SKN-1 block: -4.0; NR1D1 mod conf: 21.1*

What do the screens show for `CCC(CC)C(=O)NCc1ccc2c(c1)cc(C)n2C`?
RAM inhibit: 1.4; PGE2 EP2 inh: 4.4; EP2 mod: -11.1; PG9 binder: 2.0; Rev-erbA mod: -2.7; SKN-1 block: 39.6

How did O=C(Nc1cccc(-c2nc3ccccc3s2)c1)c1ccc2c(c1)OCO2 do in these assays?
RAM inhibit: 4.6; PGE2 EP2 inh: 14.4; EP2 mod: -62.5; PG9 binder: -1.4; Rev-erbA mod: 45.2*; SKN-1 block: -5.1; NR1D1 mod conf: 11.9

What do the screens show for `COc1ccc(C(=O)N2C(=O)c3ccc(N)cc3C2=O)cc1`?
RAM inhibit: 0.6; PGE2 EP2 inh: 3.9; EP2 mod: 6.6; PG9 binder: 1.4; Rev-erbA mod: 23.2*; SKN-1 block: -11.7; NR1D1 mod conf: 6.6

Results for CCCc1cc(-c2n[nH]c(=S)n2CC)cs1 ?
RAM inhibit: -0.7; PGE2 EP2 inh: 16.8; EP2 mod: 33.5; PG9 binder: 3.4; Rev-erbA mod: 1.6; SKN-1 block: 7.5

How did COc1cccc(C2(NC(=O)c3nc4nc(C)cc(C(F)F)n4n3)CCCC2)c1 do in these assays?
PGE2 EP2 inh: 6.4; EP2 mod: -57.0

Results for COc1cc(OC)cc(-c2oc(=O)c3cc(OC)c(OC)cc3c2C#CCCCO)c1 ?
PG9 binder: -2.4; Rev-erbA mod: 31.7*; SKN-1 block: 9.0; NR1D1 mod conf: -4.5

How did CCc1nn(CC(=O)NCc2ccc(OC)cc2)c(=O)c2cc3ccsc3n12 do in these assays?
EP2 mod: -18.4

What do the screens show for `COc1ccc(NC(=O)CSc2nnc(-c3ccccc3C)n2C)c(OC)c1`?
PGE2 EP2 inh: 8.6; EP2 mod: -11.6

Results for Cc1ccc(C)c2[nH]c(=O)c(C(c3nnnn3CCc3ccccc3)N3CCOCC3)cc12 (stereo not drawn) ?
RAM inhibit: -1.0; PGE2 EP2 inh: 11.1; EP2 mod: 5.6; PG9 binder: -1.4; Rev-erbA mod: 1.0; SKN-1 block: -3.4

Results for Cc1ccc(Nc2c3c(nc4ncnn24)CCC3)cc1C ?
PGE2 EP2 inh: 4.9; EP2 mod: -6.4

What do the screens show for `COc1ccccc1-c1nc(SCC(=O)N(C)c2ccccc2)c2c(=O)n(C)c(=O)n(C)c2n1`?
RAM inhibit: 0.6; PGE2 EP2 inh: 8.9; EP2 mod: 34.3; PG9 binder: -0.1; Rev-erbA mod: 81.5*; SKN-1 block: 4.1; NR1D1 mod conf: 46.1*; RORg DNA counter: >40

What do the screens show for `O=C(NC1CCCCC1)C(c1ccc(Cl)cc1)N(C(=O)c1csnn1)C1CC1` (stereo not drawn)?
PGE2 EP2 inh: 6.4; EP2 mod: 6.3

Results for COc1ccccc1NC(=O)c1sc2nc3n(c(=O)c2c1C)CCC3 ?
PG9 binder: 0.8; Rev-erbA mod: 42.6*; SKN-1 block: -9.8; NR1D1 mod conf: 29.2*

Source: PubChem BioAssay
